# In PubChem BioAssay:
# Tested on: PRMT1 (protein arginine N-methyltransferase 1)
# Assay: PRMT1 binders on small-molecule microarrays, primary screen, biochemical, small-molecule microarray, 635 nm fluorescence (AID 1088);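 also: binding of Prmt1 protein to compounds spotted on small-molecule microarray slides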
# Conditions: small-molecule microarray binding, higher = more signal
row,SMILES,composite z-score
1,COc1ccc([Si](C)(C)[C@@H]2[C@@H](CC(=O)N3Cc4ccccc4C[C@H]3CO)O[C@]3(C(=O)N(Cc4cccc(N5C(=O)COc6ccccc65)c4)c4ccccc43)[C@H]2C)cc1,1.49
2,C=C(C)[C@@H]1CC=C(C(O)C2C=CC3C(=O)N(Cc4ccccc4)C(=O)C3N2n2cnnc2)CC1 (stereo not given in full),-0.0461
3,C=C(C(=O)CC[C@@H](OC(C)=O)c1ccc(OCCO)cc1)C(C)C,0.387
4,COc1ccc(C(=O)Nc2cccc(CN3C(=O)[C@@]4(O[C@@H](CC(=O)N5Cc6ccccc6C[C@H]5CO)[C@H]([Si](C)(C)c5ccc(OC)cc5)[C@H]4C)c4ccccc43)c2)cc1,1.55
5,CC[C@@H]1C=C(C(=O)O)[C@H](c2ccc(C(C)C)cc2)N1S(=O)(=O)c1ccc(C)cc1,1.53
6,[N-]=[N+]=NCc1ccccc1C[C@]1(C(=O)NCC(O)CO)COC(c2ccc(OCCCO)cc2)=N1 (stereo not given in full),0.638
7,[N-]=[N+]=Nc1ccccc1[C@@H]1OC(c2ccc(OCCCO)cc2)=N[C@]1(CCS(=O)(=O)c1ccccc1)C(=O)N1CCCCC1,1.56
8,O=C1OCCC/C=C\[C@H]2OC34C=CCN(Cn5nnc6ccccc65)C(=O)[C@H]3N(CCCO)C(=O)[C@@H]4C12 (stereo not given in full),1.19
9,C=CCC(OC(C)=O)[C@@H]1[C@@H](N(Cc2cc3ccccc3o2)C(=O)c2cccc3ccccc23)c2cc(OCCCO)ccc2N1C(=O)Cc1ccc(OC)cc1 (stereo not given in full),0.21
10,Cc1ccc(N2C(=O)c3ccccc3[C@@H](C(=O)NCC(C)C)[C@@H]2c2ccc(CO)cc2)nc1,0.137
11,COCCOC(=O)N1C(=O)[C@@]2(c3ccccc31)[C@H](c1ccc(O)cc1)N1[C@H](c3ccccc3)[C@H](c3ccccc3)OC(=O)[C@H]1[C@@H]2C(N)=O,-0.0183
12,CN(C)CCCC[C@@H]1NC(=O)[C@@H]2C[C@H](C(=O)NCCCCCN)[C@H](c3ccc(O)cc3)N2C1=O,0.255
13,COCCOC(=O)N1C(=O)[C@@]2(c3cc(C#CCCO)ccc31)[C@H](C(=O)NC[C@H](O)c1ccccc1)[C@H]1C(=O)O[C@H](c3ccccc3)[C@H](c3ccccc3)N1[C@@H]2c1ccc(OCCO)cc1,1.54
14,O=C1C2C=CC(C(O)C3CC=CCC3)N(n3cnnc3)C2C(=O)N1Cc1ccccc1 (stereo not given),1.07
15,CC(C)C(O)C1C=CC2C(=O)N(C)C(=O)C2N1N1CCCCC1 (stereo not given),0.594
16,COC(=O)[C@@]1(Cc2ccc(F)cc2)[C@H]2c3cc(C(=O)N4CCCC4)n(CCc4ccc(OC)c(Br)c4)c3C[C@H]2CN1C(=O)c1ccccc1,1.4
17,COCCOC(=O)N1C(=O)[C@@]2(c3cc(C#CC4=CCCCC4)ccc31)[C@H](C(=O)N1CCN(c3ncccn3)CC1)[C@H]1C(=O)O[C@H](c3ccccc3)[C@H](c3ccccc3)N1[C@@H]2c1ccc(OCCO)cc1,1.55
18,O=C1OCC=C[C@H]2OC34C=CCN(CCN5CCOCC5)C(=O)[C@H]3N(CCCCCCO)C(=O)[C@@H]4[C@@H]12 (stereo not given in full),0.171
19,NC(=O)[C@]1(Cc2ccccc2)N=C(c2ccc(OCCCO)cc2)O[C@@H]1c1ccccc1,0.588
20,COc1ccccc1CN1C(=O)c2ccccc2[C@](Cc2ccccc2I)(C(=O)NCc2ccccc2)[C@@H]1c1ccc(CO)cc1,1.02
21,CCCCN1CC=CC23O[C@@H]4C=CCCOC(=O)C4[C@H]2C(=O)N(CCCO)[C@@H]3C1=O (stereo not given in full),-0.253
22,CC(C)NC(=O)[C@@]1(c2ccc([N+](=O)[O-])cc2)CC(=O)N(C(C)C)[C@@H]1c1ccc(CO)cc1,0.859
23,O=C1NC(=O)C2C1C=CC(C(O)c1cccs1)N2Nc1ccccn1 (stereo not given),0.394
24,CN(C)CCCCNC(=O)[C@@H]1C[C@@H]2C(=O)N[C@@H](CCCCN)C(=O)N2[C@@H]1c1cccc(OCCO)c1,1.02
25,C=CC[C@]1(C(=O)O)N=C(c2ccc(OCCCO)cc2)O[C@H]1c1ccccc1CN=[N+]=[N-],-0.697
